# In ChEMBL document CHEMBL2218924, “A broad activity screen in support of a chemogenomic map for kinase signalling research and drug discovery” (Biochem J, 2013):
# Tests used:
# [1] = target: Ribosomal protein S6 kinase alpha-1 (Homo sapiens) (UniProt Q15418); conditions: at 1 µM
# [2] = target: Ribosomal protein S6 kinase alpha-1 (Homo sapiens) (UniProt Q15418); conditions: at 10 µM
# [3] = target: Ribosomal protein S6 kinase alpha-3 (Homo sapiens) (UniProt P51812); conditions: at 1 µM
# [4] = target: Ribosomal protein S6 kinase alpha-3 (Homo sapiens) (UniProt P51812); conditions: at 10 µM
# [5] = target: Ribosomal protein S6 kinase alpha-2 (Homo sapiens) (UniProt Q15349); conditions: at 1 µM
# Ribosomal protein S6 kinase alpha-2 (Homo sapiens), sequence (Q15349 whole entry): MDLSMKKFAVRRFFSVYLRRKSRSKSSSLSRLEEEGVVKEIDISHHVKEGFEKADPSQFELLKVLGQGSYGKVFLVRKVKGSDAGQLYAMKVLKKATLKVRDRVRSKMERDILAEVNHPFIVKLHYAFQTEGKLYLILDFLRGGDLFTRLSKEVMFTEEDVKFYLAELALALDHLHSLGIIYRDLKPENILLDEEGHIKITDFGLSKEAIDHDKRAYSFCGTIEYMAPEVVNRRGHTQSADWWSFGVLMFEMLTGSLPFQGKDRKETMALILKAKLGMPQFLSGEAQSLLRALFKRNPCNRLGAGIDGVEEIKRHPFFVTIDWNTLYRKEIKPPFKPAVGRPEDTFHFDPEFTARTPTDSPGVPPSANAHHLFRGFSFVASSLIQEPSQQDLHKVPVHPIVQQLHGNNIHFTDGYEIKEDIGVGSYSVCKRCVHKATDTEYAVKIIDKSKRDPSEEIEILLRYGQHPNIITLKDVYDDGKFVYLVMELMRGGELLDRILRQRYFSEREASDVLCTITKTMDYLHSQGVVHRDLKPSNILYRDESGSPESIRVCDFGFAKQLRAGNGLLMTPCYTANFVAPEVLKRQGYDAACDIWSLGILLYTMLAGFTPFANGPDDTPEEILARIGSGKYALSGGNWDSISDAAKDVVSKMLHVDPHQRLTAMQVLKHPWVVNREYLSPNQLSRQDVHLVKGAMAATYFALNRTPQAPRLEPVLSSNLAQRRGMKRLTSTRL
# [6] = target: Ribosomal protein S6 kinase alpha-2 (Homo sapiens) (UniProt Q15349); conditions: at 10 µM
# [7] = target: Ribosomal protein S6 kinase alpha-6 (Homo sapiens) (UniProt Q9UK32); conditions: at 1 µM
# Ribosomal protein S6 kinase alpha-6 (Homo sapiens), sequence (Q9UK32 whole entry): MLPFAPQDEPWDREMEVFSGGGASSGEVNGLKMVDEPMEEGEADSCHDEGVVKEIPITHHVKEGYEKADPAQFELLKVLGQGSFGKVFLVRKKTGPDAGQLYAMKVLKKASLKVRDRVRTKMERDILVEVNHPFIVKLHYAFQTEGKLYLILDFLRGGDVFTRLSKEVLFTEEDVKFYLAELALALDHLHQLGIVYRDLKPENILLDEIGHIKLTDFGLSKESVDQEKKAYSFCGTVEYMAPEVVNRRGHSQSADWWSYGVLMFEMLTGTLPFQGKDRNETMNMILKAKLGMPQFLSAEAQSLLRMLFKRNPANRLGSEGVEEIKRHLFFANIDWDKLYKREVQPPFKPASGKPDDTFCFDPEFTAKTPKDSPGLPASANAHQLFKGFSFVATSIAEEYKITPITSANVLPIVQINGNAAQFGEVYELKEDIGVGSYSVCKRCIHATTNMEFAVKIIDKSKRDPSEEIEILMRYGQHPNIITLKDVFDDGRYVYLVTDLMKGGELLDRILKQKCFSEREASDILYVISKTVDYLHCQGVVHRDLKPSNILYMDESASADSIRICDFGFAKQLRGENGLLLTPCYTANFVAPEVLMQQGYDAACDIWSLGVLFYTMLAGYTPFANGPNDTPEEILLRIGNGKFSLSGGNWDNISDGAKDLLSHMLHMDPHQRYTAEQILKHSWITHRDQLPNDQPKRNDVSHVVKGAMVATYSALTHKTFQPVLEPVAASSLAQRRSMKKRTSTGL
# [8] = target: Ribosomal protein S6 kinase alpha-6 (Homo sapiens) (UniProt Q9UK32); conditions: at 10 µM
# [9] = target: Mitogen-activated protein kinase 14 (Homo sapiens) (UniProt Q16539); conditions: at 1 µM
# Mitogen-activated protein kinase 14 (Homo sapiens), sequence (Q16539 whole entry): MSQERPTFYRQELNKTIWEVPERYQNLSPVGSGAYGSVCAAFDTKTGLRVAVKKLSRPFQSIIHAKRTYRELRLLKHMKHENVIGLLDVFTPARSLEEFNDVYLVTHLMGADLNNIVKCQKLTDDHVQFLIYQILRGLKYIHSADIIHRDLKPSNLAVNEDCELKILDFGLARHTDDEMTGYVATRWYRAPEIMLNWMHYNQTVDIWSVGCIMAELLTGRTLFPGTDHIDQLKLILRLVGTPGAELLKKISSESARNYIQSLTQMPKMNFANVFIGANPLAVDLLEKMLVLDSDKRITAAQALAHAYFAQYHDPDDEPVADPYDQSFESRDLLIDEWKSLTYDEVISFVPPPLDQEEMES
# [10] = target: Mitogen-activated protein kinase 14 (Homo sapiens) (UniProt Q16539); conditions: at 10 µM
# Ribosomal protein S6 kinase alpha-3 (Homo sapiens), sequence (P51812 whole entry): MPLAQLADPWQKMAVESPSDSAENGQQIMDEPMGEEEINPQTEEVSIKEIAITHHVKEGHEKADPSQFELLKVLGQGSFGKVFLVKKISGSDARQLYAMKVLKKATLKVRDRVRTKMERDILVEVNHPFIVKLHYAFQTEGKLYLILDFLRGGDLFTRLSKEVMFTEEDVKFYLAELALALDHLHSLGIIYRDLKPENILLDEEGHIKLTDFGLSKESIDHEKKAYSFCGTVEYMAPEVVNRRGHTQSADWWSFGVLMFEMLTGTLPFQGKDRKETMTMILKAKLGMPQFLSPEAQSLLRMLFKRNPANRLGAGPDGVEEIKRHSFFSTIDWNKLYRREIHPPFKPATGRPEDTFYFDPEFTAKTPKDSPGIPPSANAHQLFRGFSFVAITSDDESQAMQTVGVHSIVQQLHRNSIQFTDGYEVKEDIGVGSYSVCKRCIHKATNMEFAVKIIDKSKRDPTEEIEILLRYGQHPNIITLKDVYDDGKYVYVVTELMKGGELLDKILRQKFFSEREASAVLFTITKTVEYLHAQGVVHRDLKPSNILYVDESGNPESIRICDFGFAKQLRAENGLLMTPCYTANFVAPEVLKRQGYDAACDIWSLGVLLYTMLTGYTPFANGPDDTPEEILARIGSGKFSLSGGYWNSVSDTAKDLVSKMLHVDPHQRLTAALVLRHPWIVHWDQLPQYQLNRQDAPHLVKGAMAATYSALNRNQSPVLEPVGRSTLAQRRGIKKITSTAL
# Ribosomal protein S6 kinase alpha-1 (Homo sapiens), sequence (Q15418 whole entry): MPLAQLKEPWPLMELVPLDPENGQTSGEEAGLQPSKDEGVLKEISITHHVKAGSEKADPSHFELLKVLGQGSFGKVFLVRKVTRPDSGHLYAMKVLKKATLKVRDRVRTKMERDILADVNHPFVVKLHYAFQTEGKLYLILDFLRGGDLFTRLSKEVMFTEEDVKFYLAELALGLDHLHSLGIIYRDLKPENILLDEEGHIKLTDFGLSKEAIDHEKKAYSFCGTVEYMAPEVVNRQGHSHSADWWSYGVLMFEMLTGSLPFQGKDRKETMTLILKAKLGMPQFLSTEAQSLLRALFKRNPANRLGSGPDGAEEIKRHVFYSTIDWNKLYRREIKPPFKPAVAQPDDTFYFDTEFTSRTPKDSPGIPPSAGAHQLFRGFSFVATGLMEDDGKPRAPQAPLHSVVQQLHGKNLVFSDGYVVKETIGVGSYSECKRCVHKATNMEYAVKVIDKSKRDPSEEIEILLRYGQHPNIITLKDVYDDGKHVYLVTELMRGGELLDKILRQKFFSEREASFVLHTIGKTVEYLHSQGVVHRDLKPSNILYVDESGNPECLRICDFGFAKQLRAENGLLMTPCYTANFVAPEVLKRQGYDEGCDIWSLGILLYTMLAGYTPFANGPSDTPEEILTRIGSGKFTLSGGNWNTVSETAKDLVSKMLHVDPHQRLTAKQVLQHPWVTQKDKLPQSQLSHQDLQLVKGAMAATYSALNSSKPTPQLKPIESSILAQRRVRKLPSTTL
Compound,residual activity [1] [%],residual activity [2] [%],residual activity [3] [%],residual activity [4] [%],residual activity [5] [%],residual activity [6] [%],residual activity [7] [%],residual activity [8] [%],residual activity [9] [%],residual activity [10] [%]
Cc1nc2cc3nc(-c4cccs4)cnc3cc2n1C,115,89,102,75,107,83,101,84,114,112
COc1cccc(-c2cc(=O)c3ccccc3o2)c1N,91,81,118,106,102,101,92,133,86,94
COc1cc2ncnc(N3CCN(C(=O)Nc4ccc(Oc5ccccc5)cc4)CC3)c2cc1OC,93,118,56,65,90,71,106,111,78,79
Cc1cc(Nc2nc(-c3ccccc3)nc3ccccc23)n[nH]1,51,15,58,11,29,6,43,8,–,64
Nc1n[nH]c2nnc(-c3c(-c4ccccc4)nn4ccccc34)cc12,108,93,111,96,90,68,102,88,78,33
Cc1cncc2cccc(S(=O)(=O)N3CCCN(C(=O)CN)C[C@H]3C)c12,–,–,60,23,–,–,90,66,74,81
Cc1ccc(S(=O)(=O)/C=C/C#N)cc1,94,121,116,120,102,109,74,112,94,97
CCC(=O)Nc1ccc2ncnc(Nc3cccc(Br)c3)c2c1,119,84,120,91,99,71,124,82,78,50
CC(=O)c1ccc(N2CCOCC2)cc1O,–,110,64,56,105,107,128,102,–,–
CO[C@@H]1[C@H](N(C)C(=O)c2ccccc2)C[C@H]2O[C@]1(C)n1c3ccccc3c3c4c(c5c6ccccc6n2c5c31)C(=O)NC4,0,1,1,0,1,0,0,3,71,78
CCN(CC)CCCCN1c2ccccc2Oc2ccc(Cl)cc21,110,117,67,64,109,90,118,104,93,84
N#CC(C#N)=C(N)/C(C#N)=C/c1ccc(O)cc1,94,78,49,27,–,–,94,–,78,55
O=C(O)c1ccc2c3c1cccc3c(=O)n1c3ccccc3nc21,103,79,51,37,90,55,81,73,95,94
CC(=O)O/N=C1\C(=C2\C(=O)Nc3cc(Br)ccc32)Nc2ccccc21,105,59,40,28,71,34,74,89,88,85
Ic1cccc(CSc2nnc(-c3ccncc3)o2)c1,55,46,39,28,30,24,97,100,90,79
O=c1c2ccccc2[nH]c(=S)n1CCN1CCC(=C(c2ccc(F)cc2)c2ccc(F)cc2)CC1,113,61,79,50,119,100,114,91,97,104
CNc1cc2c(Nc3cccc(Br)c3)ncnc2cn1,115,59,110,71,87,38,101,74,83,77
CCN(CC)C(=O)c1ccc(Nc2nc(OCC3CCCCC3)c3nc[nH]c3n2)cc1,58,7,30,1,18,2,28,7,–,70

Compound,residual activity [1] [%],residual activity [2] [%],residual activity [3] [%],residual activity [4] [%],residual activity [5] [%],residual activity [6] [%],residual activity [7] [%],residual activity [8] [%],residual activity [9] [%],residual activity [10] [%]
CC(C)n1cnc2/c(=N/c3cccc(Cl)c3)nc(NCCO)[nH]c21,50,22,15,6,6,2,34,21,84,74
COc1ccc(S(=O)(=O)N(CCO)c2ccccc2CN(C)C/C=C/c2ccc(Cl)cc2)cc1,119,103,60,61,106,92,108,90,93,96
COc1cc2ncc(-c3ccccc3)nc2cc1OC,–,–,54,25,100,68,92,94,92,88
c1ccc(-c2n[nH]c3c2oc2ccccc23)cc1,97,58,66,44,92,64,–,–,93,78
O=[N+]([O-])c1ccc(-c2nc(-c3ccc(F)cc3)c(-c3ccncc3)[nH]2)cc1,101,104,60,62,103,97,91,83,1,2
COc1cc2ncnc(Nc3ccc(NC(=O)c4ccccc4)cc3)c2cc1OC,–,75,67,40,109,69,104,109,–,–
O=C1Nc2ccccc2/C1=C1/Nc2ccccc2/C1=N\OCCC(O)CO (stereo not drawn),18,12,15,1,11,2,7,7,–,78
Cn1nc2c3c(cccc31)C(=O)c1ccccc1-2,–,93,58,42,90,63,59,67,91,90
O=C1Nc2cc(Br)ccc2/C1=C1/Nc2ccccc2/C1=N\O,72,73,24,6,17,28,38,24,85,83
c1ccc2c(-c3ccncc3)c[nH]c2c1,–,67,72,43,98,48,89,107,77,54
c1ccc(-c2n[nH]cc2-c2ccnc3ccccc23)nc1,–,–,60,62,108,95,–,–,49,15
CN(C)CCCn1cc(C2=C(c3c[nH]c4ccccc34)C(=O)NC2=O)c2ccccc21,15,2,–,–,–,–,4,3,109,106
Oc1n[nH]c2nnc(-c3c(-c4ccccc4)nn4ccccc34)cc12,114,111,96,86,90,78,91,106,93,85
O=C1NC(=O)/C(=C/c2ccc3c(c2)OC(F)(F)O3)S1,125,65,56,35,117,99,125,103,99,109
O=Nc1c(-c2c(O)[nH]c3ccccc23)[nH]c2ccccc12,40,6,50,7,19,4,20,12,94,78
C[C@@H](N)[C@H]1CC[C@H](C(=O)Nc2ccncc2)CC1,–,48,–,–,62,11,110,60,106,107
Cc1cccc(-c2[nH]c(C(C)(C)C)nc2-c2ccc3c(c2)OCO3)n1,–,–,67,47,101,97,–,–,49,16
